Test results: PubChem BioAssay AID492990 (National Center for Advancing Translational Sciences (NCATS), 2010)
Values without a mark were called inactive.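 The calls were made as follows: active = clear integrase inhibition at one or more tested doses, judged significant by the depositor; inactive = only baseline response.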

system: HIV-1 integrase; experiment: Gel-Based Assay for Inhibitors of HIV Integrase: Counterscreen for TDP1; details: recombinant HIV-1 integrase, 32P DNA gel densitometry; series mostly up to 333 µM; inhibition %, high = inhibition: at the top concentration
Procedure: HIV Integrase enables the HIV virus to integrate its genetic material into host cells's DNA. This particular assay was utilized as a counterscreen for inhibitors of human tyrosyl DNA phosphodiesterase I (Tdp1). See probe development summary bioassay AID 485312 for further details on the tdp1 inhibitors project.
HIV-1 integrase catalytic assay was carried out as previously described [Marchand et al. Methods in Enzymology 2001] by mixing 400 nM recombinant integrase with 20 nM [32P] radiolabeled DNA substrate in a buffer containing 50 mM MOPS, pH 7.2, 7.5 mM MgCl2, 14.3 mM 2-mercaptoethanol, and the drug of interest or 10% DMSO. Reactions were incubated at 37 degrees C for 1 h and quenched by the addition of an equal volume of gel loading dye (formamide with 0.25% bromophenol blue, 0.25% xylene cyanol and 5 mM EDTA). Reaction products were separated on a 16% polyacrylamide denaturing sequencing gel. Dried gels were exposed overnight and visualized using a Typhoon 8600 (GE Healthcare, Piscataway, NJ). Densitometry analyses were performed using the ImageQuant software from GE Healthcare.

Row | Structure (SMILES) | inhibition %, high = inhibition
1 | O=c1c2ccc(Br)cc2nc2sc(Nc3ccc4c(c3)CCC4)nn12 | 0.7%
2 | O=c1c2ccccc2nc2sc(Nc3ccc4c(c3)CCC4)nn12 | 0.1%
